JMJD2E inh: qHTS Assay for Inhibitors of Human Jumonji Domain Containing 2E (JMJD2E); Potency, µM (titrated, usually from 57.1 µM), for inactives: at the highest dose activity change, negative = inhibition, actives largely listed as inhibitors; hit rate 1.6% among 230,000; JMJD2E catalytic domain, FDH-coupled NADH fluorescence (FDH is formaldehyde dehydrogenase); Lysine-specific demethylase 4E (Homo sapiens), B2RXH2; active = well fitted inhibition curve with a large enough effect, not every such curve was filed as active; inconclusive = small, poorly fitted or top-dose-only effect, or another doubt; inactive = no such curve, though single readings can be large or run the other way;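 also: 0% = wells with enzyme and -100% = buffer wells without enzyme; nearly all actives have a fitted effect of over 50% in size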
APE1 inh: qHTS Assay for Inhibitors of the Human Apurinic/apyrimidinic Endonuclease 1 (APE1) | DNA repair nuclease/redox regulator APEX1 (Homo sapiens), P27695 | recombinant APE1, TAMRA/BHQ-2 abasic DNA cleavage fluorescence | Potency, µM (highest dose often 65.8 µM), for inactives: at the top dose activity change, negative = inhibition, actives largely listed as inhibitors | hit rate 0.35% among 350,000;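 also: plate controls were vehicle for no effect and reference inhibitor for full effect; nearly all actives have a fitted effect of over 55% in size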
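Incision of a quenched TAMRA/BHQ-2 THF abasic-site duplex (50 nM) by 0.75 nM APE1, after 15 min compound preincubation, measured as fluorescence increase over three 60 s reads. Values normalized to buffer, DMSO and NSC13755 control wells.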
RECQ1 inh: qHTS Assay for Inhibitors of RecQ-Like Dna Helicase 1 (RECQ1). RECQ1 DNA unwinding, red fluorescence kinetic read. Potency, µM (series often up to 57.3 µM), without a hit: top-dose activity, negative = inhibition, most hits filed as inhibitors. ATP-dependent DNA helicase Q1 (Homo sapiens), P46063. hit rate 0.54% among 240,000;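 also: plate controls were vehicle for no effect and no enzyme for full effect; nearly all actives have a fitted effect of over 30% in size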
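50 nM RECQ1T1 preincubated 15 min with compound in Tris pH 8.0 buffer with MgCl2, DTT, Tween-20 and 2.5 ug/ml poly(dI-dC); started with 200 nM TAMRA/BHQ-2 forked duplex and 2 mM ATP. Unwinding read as fluorescence (525/598 nm), two reads 2 h apart.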
PKM2 act: qHTS Assay for Activators of Human Muscle isoform 2 Pyruvate Kinase. Pyruvate kinase PKM (Homo sapiens), P14618. Potency, µM (series often up to 57.5 µM), for inactives: at the highest dose activation, hits mostly activators. purified PKM2, Kinase-Glo ATP luminescence, activation; response scale: 0% is enzyme alone, no compound. hit rate 0.34% among 260,000; also: nearly all actives have a fitted effect of over 55% in size
Target sequence (P14618 whole entry, looked up, canonical isoform): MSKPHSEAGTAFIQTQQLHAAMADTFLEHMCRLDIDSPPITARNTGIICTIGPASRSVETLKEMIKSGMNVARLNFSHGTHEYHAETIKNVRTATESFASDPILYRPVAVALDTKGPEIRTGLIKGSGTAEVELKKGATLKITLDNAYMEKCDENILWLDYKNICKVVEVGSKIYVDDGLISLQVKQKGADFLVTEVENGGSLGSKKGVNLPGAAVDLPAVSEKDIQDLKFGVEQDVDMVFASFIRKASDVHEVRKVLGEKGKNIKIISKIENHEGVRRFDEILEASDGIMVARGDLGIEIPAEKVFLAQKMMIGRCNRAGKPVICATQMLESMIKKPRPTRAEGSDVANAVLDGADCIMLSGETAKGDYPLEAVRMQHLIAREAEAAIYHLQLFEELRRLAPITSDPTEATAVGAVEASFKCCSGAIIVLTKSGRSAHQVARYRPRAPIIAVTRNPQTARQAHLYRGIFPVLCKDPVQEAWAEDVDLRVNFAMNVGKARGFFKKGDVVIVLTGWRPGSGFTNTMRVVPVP
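hPK-M2, >95% pure; 0.1 mM ADP / 0.5 mM PEP final; imidazole pH7.2 buffer w/ 7 mM MgCl2, 50 mM KCl; 1 h RT; Kinase-Glo lum. Intermediate enzyme activity for dual inhibitor/activator qHTS.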
BLM helicase inh: qHTS Assay for Inhibitors of Bloom's syndrome helicase (BLM); hit rate 0.2% among 350,000; Potency, µM (titrated, usually from 56.1 µM), inactives show at the top dose activity change, negative = inhibition, hits mostly inhibitors; RecQ-like DNA helicase BLM (Homo sapiens), P54132; recombinant BLM DNA unwinding, fluorescence dequenching;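 also: plate controls were vehicle for no effect and no enzyme for full effect; nearly all actives have a fitted effect of over 35% in size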
* hit, by the source's call; i = inactive; ? = inconclusive; . = no result shown; [ ] = dose if it differs, or a comment. This excerpt belongs to a sample that is enriched for hits. Unless noted, calls follow the shape of the dose curve; as a rule, active = well fitted curve in the direction sought with a large enough effect; inconclusive = small, poorly fitted or top-dose-only effect, or another doubt; inactive = no such curve, though single readings can be large; an effect the other way counts as inactive or inconclusive. Unless noted, % is scaled to controls: 0 for no effect and ±100 for the full control effect; potency is read from the fitted curve at half-maximal effect.

SMILES	JMJD2E inh	APE1 inh	RECQ1 inh	PKM2 act	BLM helicase inh
C[C@@H]1CC2(OC(O)[C@]3(C)O[C@H]23)O[C@H]2C[C@@]3(C)[C@@H]4CC[C@H]5C(C)(C)C(O[C@@H]6OC[C@@H](O)[C@H](O)[C@H]6O)CC[C@@]56C[C@@]46CC[C@]3(C)[C@@H]12 (stereo partly drawn)	.	-8%	19%	.	.
O=C(CCc1ccccc1)N1CCN(S(=O)(=O)c2cccs2)CC1	.	30%	.	3.5µM*	0%
COc1ccc2ccccc2c1/C=N/Nc1ccc(Cl)c(C(=O)O)c1	.	-1%	.	4%	-5%
COc1cccc(/C=N/NC(=O)c2c(-c3ccccc3)noc2C)c1O	32µM*	-4%	-4%	-5%	-2%
Cn1c(CCNC(=O)c2ccco2)nc2cc(NC(=O)c3ccco3)ccc21	-4%	4%	-20%	-7%	-2%
CCCCNc1nc(C)nc2c1nc(-c1ccccc1)n2C(C)CCCN(CC)CC (stereo not drawn)	?	-5%	2%	15%	-3%
CO/C=C\C=C/c1nnn(-c2ccc(Cl)cc2)n1	25µM*	0%	-1%	0%	-2%
c1ccc2c(NC3CCNCC3)nc(-c3ccoc3)nc2c1	.	-3%	-4%	.	60%
Cc1cccc2cc3c(nc12)SC(=NCC1CCCO1)N(Cc1ccco1)C3 (stereo not drawn)	2%	12%	-2%	11µM*	-17%
CCOC(=O)c1oc2c(O)c(O)ccc2c(=O)c1-c1nncn1-c1ccccc1	7.9µM*	-11%	11%	25%	1%
O=[N+]([O-])c1cc(S(=O)(=O)Nc2ccccc2)ccc1N1CCN(c2ccccc2)CC1	2%	-5%	-12%	-7%	-11%
CCCC[C@H](NC(=O)[C@H](CO)NC(=O)[C@H](Cc1ccc(O)cc1)NC(=O)[C@H](CO)NC(C)=O)C(=O)N[C@@H](CCC(=O)O)C(=O)N[C@@H](Cc1cnc[nH]1)C(=O)N[C@H](Cc1ccccc1)C(=O)N[C@@H](CCCNC(=N)N)C(=O)N[C@@H](Cc1c[nH]c2ccccc12)C(=O)NCC(=O)N[C@@H](CCCCN)C(=O)N1CCC[C@H]1C(=O)N[C@H](C(N)=O)C(C)C	.	-6%	-6%	.	4%
CC(C)(C)n1ncc2c(=O)n(Cc3ccccc3)cnc21	.	13%	.	.	.
CO[C@@]1(NC(=O)Cc2cccs2)C(=O)N2C(C(=O)O)=C(COC(N)=O)CS[C@@H]21	32µM*	?	-10%	-2%	-8%
Oc1c(C(Nc2nccs2)c2ccc(C(F)(F)F)cc2)ccc2cccnc12 (stereo not drawn)	3.5µM*	9%	-14%	-9%	-16%
O=c1cc(-c2cccc(O)c2)oc2c(O)c(O)ccc12	7.9µM*	?	4.5µM*	.	-1%
CCN1C/C(=C/c2cccs2)c2nc3ccccc3c(C(=O)O)c2C1	25µM*	1%	11%	-3%	-10%
O=[N+]([O-])c1ccccc1OCCOc1ccccc1[N+](=O)[O-]	5%	3%	40µM*	-5%	0%
CCOCc1cc(CN2CCN(c3ccccc3OC)CC2)c(O)c2ncccc12	.	.	.	.	-7%
CCOC(=O)C1=C(C)N2C(=C(C#N)[C@@H]1c1ccc(C(=O)OC)cc1)SC[C@@]2(O)C(C)(C)C	20µM*	-1%	-20%	-1%	-11%
Cc1cc(NC(=O)CSc2ccc3nnc(-c4ccc(F)cc4)n3n2)no1	?	-4%	-8%	5%	0%
Cc1c(F)cccc1NS(=O)(=O)c1ccc2c(c1)c(=O)n(C)c(=O)n2C	?	3%	i	3.5µM*	-5%
COc1ccc(NC(=O)CSc2ncn(-c3ccccc3)n2)cc1Cl	-1%	-2%	-7%	14µM*	-1%
Cc1cc(SCn2nnc3ccccc3c2=O)nc2ccccc12	-2%	5%	-2%	3%	-1%
CCCCCCC#CC1C=CC(OC(C)=O)C(COC(C)=O)O1 (stereo not drawn)	.	21%[12.4 µM]	i[11.5 µM]	.	-3%[12.4 µM]
SMILES	JMJD2E inh	APE1 inh	RECQ1 inh	PKM2 act	BLM helicase inh
COc1cccc2c1C(=O)c1c(O)c3c(c(O)c1C2=O)C[C@](O)(C(=O)CO)C[C@@H]3O[C@H]1C[C@H](N)[C@@H](O)[C@H](C)O1	.	.	.	.	5%
c1ccc(Cn2nnc3c(N4CCC5(CC4)OCCO5)ncnc32)cc1	7%	-7%	-6%	2%	-10%
C=C1CC[C@H](O)C/C1=C/C=C1\CCC[C@]2(C)C([C@H](C)CC[C@@H](O)C(C)(C)O)CC[C@@H]12 (stereo partly drawn)	.	2%	i	.	.
CCc1cc(C(C)=O)c(O)cc1OCCCCCC(C)(C)c1nn[nH]n1	-5%	-2%	-7%	-2%	-17%
O=C1NC(=Nc2ccccc2)S/C1=C\C=C\c1ccco1	-3%	3%	2%	4%	13µM*
O=C(O)c1cc(-c2ccco2)nn1-c1ccc(Cl)cc1	-29%	?	22µM*	-20%	53%
Cc1cc(C)n(CC(=O)N/N=C/c2cc([N+](=O)[O-])ccc2O)n1	5%	?	2%	-3%	-10%
C=CCN1C=C2C(=O)C(C)(OC(=O)CCC(=O)OC)C(=O)C(Br)=C2C=C1c1ccc(OC)cc1 (stereo not drawn)	7.9µM*	0%[12.4 µM]	0%[11.5 µM]	-1%[11.5 µM]	-19%[12.4 µM]
C[N+](C)(C)CC(O)CC(=O)[O-] (stereo not drawn)	.	-1%	.	.	.
Nc1ccc(C(=O)O)cc1S(=O)(=O)O	3%	5%	i	-1%	2%
C=C(C)C(=O)Nc1cccc(C2=NOC3(C2)C[C@@H](C(N)=O)N(C(=O)c2ccc(Cl)cc2)C3)c1 (stereo partly drawn)	-19%	?	13µM*	-3%	-19%
COc1ccc(NC(=O)CN(C)C(=O)c2cc3c(s2)CCC3)cc1	.	1.9µM*	.	.	.
Cc1cc(/C=N/NC(=O)C(=O)NCc2ccccn2)c(C)n1-c1cccc(Br)c1	-13%	-1%	-26%	-1%	-5%
N#Cc1ccc(NC(=O)Cn2c3[n+](c4ccc(C(F)(F)F)cc42)CCCCC3)cc1	25µM*	24%	i	13%	-1%
Cc1ccc(C)c(S(=O)(=O)c2nnn3c2nc(Nc2ccc(F)c(Cl)c2)c2sccc23)c1	.	.	.	.	-5%
C=CCN(c1ccccc1)S(=O)(=O)c1cccc(C(=O)Nc2nc3ccccc3[nH]2)c1	28µM*	2%	-2%	2%	6%
CCN1CC2=C(OC(N)=C(C#N)C2c2cccs2)/C(=C/c2cccs2)C1 (stereo not drawn)	14µM*	1%	-14%	9%	-18%
N[C@H](CSSC[C@@H](N)C(=O)O)C(=O)O	.	-3%	5%	.	2%
Cc1cc(C)n2nc(SCc3cc(=O)oc4cc(C)c(C)cc34)nc2n1	-1%	10%	i	-9%	-2%
Cc1ccc(C)c(NC(=S)Nc2cccc3cnccc23)c1	28µM*	-1%	i	-3%	-7%
Cc1cccc(/N=C/c2c(O)cc(C)oc2=O)n1	?	-4%	28µM*	-9%	-3%
